Source: PubChem BioAssay (NCATS)
Results filed as inconclusive are left out. Calls of active or inactive are those of the source. The call rests on the fitted dose curve; in most records, active means well fitted inhibition curve with a large enough effect; inconclusive means small, poorly fitted or top-dose-only effect; inactive means flat fitted curve, though single readings scatter. Where a SMILES comes first, the peptide text is derived from it. [ ]: non-standard residue; d: D form. PhLac = O=C(O)[CH](O)Cc1ccccc1; NMeV = CN[CH](C(=O)O)C(C)C

molecular target: Calcium and integrin-binding protein 1 (Homo sapiens) (UniProt Q99828); test: Primary qHTS for Identification of Calcium Integrin Binding Protein 1 (CIB1) Competitor (AID 1508620); conditions: CIB1-GST / FITC-alphaIIb peptide fluorescence polarization; series mostly up to 57.7 µM; activity change, negative = inhibition: at the top concentration;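 further: GST tagged CIB1 binding a fluorescein labelled alphaIIb integrin peptide tracer; top concentration of the series differs between compounds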
Method in brief: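 Fluorescence polarization competition: CIB1-GST (1 uM final) preincubated with compound 15 min at room temperature, then FITC-labeled alphaIIb peptide (100 nM final) added for another 15 min. Polarization read at Ex 480/Em 540.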
On the % scale 0 is the no-effect control and ±100 the full control effect.

Chain of Calcium and integrin-binding protein 1 (Homo sapiens) (Q99828 whole entry, looked up): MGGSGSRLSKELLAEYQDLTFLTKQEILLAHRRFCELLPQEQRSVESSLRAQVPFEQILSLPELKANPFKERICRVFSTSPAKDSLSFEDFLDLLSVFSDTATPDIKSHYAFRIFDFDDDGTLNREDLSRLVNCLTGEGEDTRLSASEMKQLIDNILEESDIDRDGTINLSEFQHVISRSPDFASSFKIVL

| Structure (SMILES) | activity change, negative = inhibition | Potency |
| --- | --- | --- |
| CC1=CC(=O)C[C@H]2[C@@H]1CC[C@@H](C)[C@]21CO[C@H](c2ccoc2)C1=O | -2.04% (inactive) |  |
| CCOC(=O)[C@H]1O[C@@H]1C(=O)N[C@@H](CC(C)C)C(=O)NCCC(C)C | -4.82% [at 114 µM] (inactive) |  |
| Nc1ccn([C@@H]2C(F)=C(CO)[C@@H](O)[C@H]2O)c(=O)n1 |  | inactive |
| C/C=C(\C)C(=O)O[C@H]1[C@@H](O[C@]2(COC(=O)CC(C)C)O[C@H](COC(=O)C(C)C)[C@@H](OC(C)=O)[C@@H]2O)O[C@H](COC(C)=O)[C@@H](O)[C@@H]1O | 3.01% [at 30.2 µM] (inactive) |  |
| CC(C)[C@@H](C)/C=C/[C@@H](C)[C@H]1CC[C@H]2C3=CC=C4C[C@@H](O)CC[C@]4(C)[C@H]3CC[C@]12C | 4.59% (inactive) |  |
| CC1=C2C(=O)C=C(CO)[C@@H]2[C@H]2OC(=O)[C@H](C)[C@@H]2[C@@H](O)C1 | -9.66% [at 114 µM] (inactive) |  |
| COc1ccc(C(O[C@@H]2O[C@H](CO)[C@@H](O)[C@H](O)[C@H]2O)C(CO)Oc2ccc(/C=C/CO)cc2OC)cc1O (stereo not given in full) | 4.32% (inactive) |  |
| Clc1ccc2c(c1)C1=NCCN1c1c(-c3noc(C4CC4)n3)ncn1-2 | -7.06% [at 114 µM] (inactive) |  |
| CC1(C)O[C@]23C[C@H]1C[C@H](OC(=O)c1ccoc1)[C@]2(C)[C@@H](OC(=O)c1ccoc1)CCC3(C)O (stereo not given in full) | 4.77% (inactive) |  |
| COc1cc(C2Oc3c(O)cc(CCCO)cc3C2CO)ccc1O[C@H]1O[C@H](C)[C@@H](O)[C@H](O)[C@@H]1O (stereo not given in full) | 3.12% (inactive) |  |
| C/C=C/C1=CC2=C(CO1)C(=O)[C@](C)(O)[C@H](OC(=O)c1c(O)cc(OC)c(O)c1C)C2 | -9.96% (inactive) |  |
| OCC1=CC[C@@H]2C=CO[C@@H](O[C@@H]3O[C@H](CO)[C@@H](O)[C@H](O)[C@H]3O)[C@H]12 | -2.94% (inactive) |  |
| C[C@]1(OC(=O)/C=C/c2ccccc2)C[C@H](O)[C@]2(O)C=CO[C@@H](O[C@@H]3O[C@H](CO)[C@@H](O)[C@H](O)[C@H]3O)C12 (stereo not given in full) | -2.14% (inactive) |  |
| NCCOCCOCCNC(=O)Cc1ccc(Nc2nc(NCc3ccc(F)cc3)nc(NCC3CCCCC3)n2)cc1 | -13.4% [at 114 µM] (inactive) |  |
| CC1CC(=O)C2=C(O1)OC1(C)CCC3C(C)(C)C=CC(=O)C3(C)C1C2 (stereo not given) | -1.35% (inactive) |  |
| CC(C)C(C(=O)N1CCCC1C(=O)O)N(C)C(=O)C(O)Cc1ccccc1 (stereo not given) (H-[PhLac]-[NMeV]-Pro-OH; configuration not given here) | 3.88% (inactive) |  |
| CC(=O)O[C@@H]1[C@H](O[C@@H]2OC[C@](O)(CO)[C@H]2O)[C@@H](O[C@@H]2O[C@@H](C)[C@H](O)[C@@H](O)[C@H]2O)[C@H](OC(=O)[C@]23CCC(C)(C)C[C@H]2C2=CCC4[C@@]5(C)C[C@H](O)[C@H](O[C@@H]6O[C@H](C(=O)O)[C@@H](O)[C@H](O)[C@H]6O)[C@@](C)(C(=O)O)C5CC[C@@]4(C)[C@]2(C)CC3)O[C@@H]1C (stereo not given in full) | -1.72% [at 30.2 µM] (inactive) |  |
| CC(=O)O[C@@H]1[C@H]2[C@@H](OC(=O)c3ccccc3)[C@@H](C)C[C@]2(O)[C@H](OC(C)=O)[C@@]2(C)[C@@H]3CC(C)(C)C(=O)[C@]3(OC(C)=O)C[C@@]12C | -5.2% [at 30.2 µM] (inactive) |  |
| CC(C)(O)C1CC=C(C(=O)OCC2OC(Oc3c(O)cc(C(=O)O)cc3O)C(O)C(O)C2O)CC1 (stereo not given) | -11.1% (inactive) |  |
| CC1=C(C)C(=O)OC(C(C)(O)C2CCC3C4CC=C5CC(OC6OC(COC7OC(CO)C(O)C(O)C7O)C(O)C(O)C6O)CC(O)C5(C)C4CCC32C)C1 (stereo not given) | -5.35% [at 30.2 µM] (inactive) |  |
| CC1=CC(=O)C2C(C)(C)CC(O)CC2(C)C1CO (stereo not given) | -2.27% [at 114 µM] (inactive) |  |
| CCC(C)/C=C(C)/C=C/C1=CC2=C(Cl)C(=O)C(C)(OC(C)=O)C(=O)C2=CN1C1CCCCN(C(CCC(N)=O)C(=O)O)C1=O (stereo not given) | -16.8% [at 30.2 µM] (inactive) |  |
| C/C=C/C1=CC2=CC(=O)C(C)(O)C(OC(=O)c3c(C)cc(O)cc3O)C2CO1 (stereo not given) | -12.3% (inactive) |  |
| CC1(C)C(=O)N2c3ccccc3[C@]3(CC(n4cnc5ccccc5c4=O)C(=O)O3)[C@H]2N1O (stereo not given in full) | -3.03% (inactive) |  |
| C[C@@H]1O[C@@H](O[C@H]2[C@H](OC(=O)C34CCC(C)(C)CC3C3=CCC5C6(C)CC(O)C(O[C@@H]7O[C@H](CO)[C@@H](O)[C@H](O)[C@H]7O)C(C)(C(=O)O)C6CCC5(C)C3(CO)CC4)O[C@H](C)[C@H](O)[C@@H]2O)[C@H](O)[C@H](O)[C@H]1O[C@@H]1OC[C@@H](O)[C@H](O)[C@H]1O (stereo not given in full) | 4.81% [at 30.2 µM] (inactive) |  |
| CCC[C@@H]1C[C@@H](C(=O)N[C@H](C(C)Cl)[C@H]2O[C@H](SC)[C@H](O)[C@@H](O)[C@H]2O)N(C)C1 (stereo not given in full) | 0.966% [at 114 µM] (inactive) |  |
| OC[C@H]1O[C@@H](OC(CCCCc2ccc(O)cc2)CCc2ccc(O)cc2)[C@H](O[C@@H]2OC[C@](O)(CO)[C@H]2O)[C@@H](O)[C@@H]1O (stereo not given in full) | 0.0925% [at 30.2 µM] (inactive) |  |
| CC(O)C(O)/C=C/C=C/C(=O)O[C@@H]1C=C2COC(=O)[C@]2(O)[C@@]2(C)CCCC(C)(C)C12 (stereo not given in full) | 2.57% (inactive) |  |
| Cc1nnc(C(C)C)n1C1CC2CCC(C1)N2CC[C@H](NC(=O)C1CCC(F)(F)CC1)c1ccccc1 (stereo not given in full) | 5.84% [at 114 µM] (inactive) |  |
| C=CC1(C)CC2=CCC3C(C)(C(=O)O)CCCC3(C)C2CC1OC(C)=O (stereo not given) | -0.802% (inactive) |  |
